Records with an inconclusive call do not appear. Where a call stands in place of a potency, no number is given. Active and inactive are the calls of the source. Calls follow the shape of the dose curve; as a rule, active = well fitted inhibition curve with a large enough effect; inconclusive = small, poorly fitted or top-dose-only effect; inactive = flat fitted curve, though single readings scatter.

The subject of the test is CRL-7250. Nature of the test: qHTS assay to identify novel small-molecules to repurpose for Merkel cell carcinoma treatment (AID 1296009). Also: nearly all actives have a fitted effect of over 60% in size. As to conditions: MCC and control cell lines, CellTiter-Glo viability, 72 h; series mostly up to 92 µM. An excerpt:
MCC is a rare and aggressive neuroendocrine skin cancer with limited treatment options. Approximately 80% of MCCs have the Merkel cell polyomavirus (MCPyV) DNA integrated into the host genome (virus-positive: VP-MCC) and viral oncogenes drive oncogenesis. The remaining MCCs are virus-negative (VN-MCC) and are caused by UV mutagenesis. To identify novel treatments for VP-MCC and/or VN-MCC we screened three VP-MCC cell lines (WAGA, MKL-1, MKL-2), three VN-MCC cell lines (MCC-13, MCC-26, UISO), and four immortalized, non-transformed control cell lines (HaCaT, HEK293T, CRL7250, NIH-3T3) against ~2,400 compounds in the NCGC Pharmaceutical Collection (NPC) and ~1,900 compounds in the Mechanism Interrogation PlatE (MiPE). Using cell viability as a readout (CellTiter-Glo assay) we found both overlapping and distinct drugs that can be repurposed for the treatment of VP-MCC and VN-MCC.
A high-throughput screen was conducted in 1536-well white flat bottom plates (Corning) on a Kalypsys robotic system. Cell lines WAGA, MKL-1, MKL-2, MCC-13, MCC-26, UISO, HaCaT, HEK293T, CRL7250, and NIH-3T3 were screened against 2 small molecule annotated drug libraries NPC and MIPE in dose response (8 and 11 pt. respectively) measuring cell viability after 72 hours of incubation. […] A 1,536 pintool (Kalypsys) was used to transfer 23 nL of compound in DMSO to the 1,536-well assay plates. After 72 hr incubation at 37 degree celsius, 2.5 uL of CellTiter-Glo (Promega) was dispensed into each well using a BiorapTR. Plates were incubated at room temperature for 10 min, transferred to a ViewLux (PerkinElmer) and the luminescence was recorded using an exposure time of 2 seconds. Relative luminescence units (RLUs) were normalized to in-plate controls (no cells as a positive (cytotoxicity) control, DMSO as negative control) and the normalized data was processed using NCATS in-house software.
For the compound `C[C@@H]1O[C@@H](O[C@H]2[C@H](O)[C@@H](O)[C@H](OC(=O)[C@]34CCC(C)(C)C[C@H]3C3=CCC5[C@@]6(C)CC[C@H](O[C@@H]7O[C@H](C(=O)O)[C@@H](O)[C@H](O)[C@H]7O)C(C)(C)C6CC[C@@]5(C)[C@]3(C)CC4)O[C@@H]2CO)[C@H](O)[C@H](O)[C@H]1O` (stereo not given in full), the outcome was “inactive [at 9.27 µM]”.

As for `COC1=CC(=O)O[C@@H](/C=C/c2ccccc2)[C@@H]1O`, the Potency entry was “inactive”.

In the case of `COc1cc(COC2OC(CO)C(O)C(O)C2O)cc(OC)c1O` (stereo not given), the Potency entry is “inactive”.

In the case of `C=C1CCC2C(C)(C)C(O)CCC2(C)C1CCC(C)CCOC(C)=O` (stereo not given), the Potency result is “inactive”.

In the case of `C=C1CC/C=C(/CO)C(=O)C[C@@H]2[C@@H]1CC2(C)C`, the Potency result is “inactive”.

In the case of `CN(C)S(=O)(=O)c1ccc(NC(=S)N2CCC(C(O)(c3ccccc3)c3ccccc3)CC2)cc1`, the Potency result is “inactive”.

With `CC/C=C\C(O)C(O)C1=C(C)C(=O)C2(O1)C(=O)NC(OC)(C(=O)c1ccccc1)C2O` (stereo not given), the Potency result was “inactive”.

With H-DPPDPDRFYGMM-NH2, the Potency entry is “inactive”.

For the compound `CC1(C)S[C@H]2[C@H](NC(=O)[C@@H](N)c3ccc(O)cc3)C(=O)N2[C@@H]1C(=O)O`, the Potency result is “inactive”.

On to `COc1ccc2cc([S+]([O-])Cc3ncc(C)c(OC)c3C)nc2c1`, for which the Potency result was “inactive”.

On to `CN(Cc1ccc(C(=O)O)cc1)c1ccc(OCc2c(-c3c(Cl)cccc3Cl)noc2C2CC2)nc1C(F)(F)F`, for which the Potency result is “inactive”.

For the compound `C=C1CCC2(OC1)OC1CC3C4CC=C5CC(O)CC(O[C@@H]6OC[C@@H](O)[C@H](O)[C@H]6O)C5(C)C4CCC3(C)C1(O)C2C` (stereo not given in full), the Potency result was “inactive”.

As for `C[C@H]1CC[C@@H]2N(C1)C[C@@H]1[C@H]([C@@H](O)[C@H](O)[C@]3(O)[C@H]1C[C@@]14OC5(O)[C@@H](C[C@@H](O)[C@@H]31)[C@]4(C)CC[C@@H]5O)[C@]2(C)O`, the Potency result was “inactive”.

For the compound `C=C1C[C@@]2(O)O[C@@]3(C[C@H]2C(C)C)[C@@H](C)CC[C@@H]13`, the Potency entry was “inactive”.

Turning to `CN1CCCC1Cc1c[nH]c2ccc(CCS(=O)(=O)c3ccccc3)cc12` (stereo not given), the Potency result is “inactive”.

For the compound `CC1(C)C2CC[C@]3(C)C(C(=O)C=C4[C@H]5C[C@@](C)(C(=O)O)CC[C@]5(C)CC[C@]43C)[C@@]2(C)CC[C@@H]1O` (stereo not given in full), the Potency entry is “inactive”.

Consider `Cc1ccc(CN2CCNCC2)cc1NC(=O)CNc1ccc(F)c(F)c1`, for which the Potency entry is “inactive”.

As for `CCOC1OC(=O)C[C@H]1NC(=O)[C@@H]1CCCN1C(=O)[C@@H](NC(=O)c1ccc(N)c(Cl)c1)C(C)(C)C` (stereo not given in full), the Potency entry was “inactive”.

Consider `COc1cc([C@@H](O[C@@H]2O[C@H](CO)[C@@H](O)[C@H](O)[C@H]2O)[C@@H]2CO[C@H](c3ccc(O)c(OC)c3)[C@H]2CO)ccc1O`, for which the Potency entry is “inactive”.

For `Nc1ccc(C(=O)Nc2cccc(-c3nc(N4CCOCC4)c4oc5ncccc5c4n3)c2)cn1`, the Potency result was “inactive”.

With `CC1(C)NC2N(C1=O)c1ccccc1C2(O)CC(C(=O)O)n1cnc2ccccc2c1=O` (stereo not given), the Potency entry is “inactive”.

In the case of `CC(C)C1NC(=O)C2CCCN2C1=O` (stereo not given), the Potency entry was “inactive”.

For `CC(=O)OCC(Cc1ccccc1)NC(=O)C(Cc1ccccc1)NC(=O)c1ccccc1` (stereo not given), the Potency entry is “inactive”.

`C=C1CC[C@@H]2[C@@](C)(CO[C@@H]3O[C@H](CO)[C@@H](O)[C@H](O)[C@H]3O)[C@H](O)CC[C@@]2(C)[C@@H]1CC/C(C)=C/CO[C@@H]1O[C@H](CO)[C@@H](O)[C@H](O)[C@H]1O`: the Potency entry is “inactive”.

Take `CC(C)=C1CC2[C@](C)(CC[C@@H](OC(=O)C3(C)OC3C)[C@@]2(C)O)CC1=O` (stereo not given in full): the Potency result is “inactive”.

With `Cc1ccc(Sc2cncc3sc(C(N)=O)cc23)cc1`, the Potency entry is “inactive”.

Consider `C[C@@H]1CC[C@H]2C(C)(C)[C@H](O)[C@H](O)C[C@]2(C)[C@@]12Cc1c(O)cc3c(c1O2)CNC3=O`, for which the Potency entry is “inactive”.

For `COc1ccc([C@@H]2CNC(=O)C2)cc1OC1CCCC1`, the Potency entry was “inactive”.

For the compound `COc1cc(O)cc(C)c1C(=O)O[C@H]1[C@@H](OC(C)=O)[C@H](n2ccc(=O)[nH]c2=O)O[C@@H]1CO`, the Potency result is “inactive”.

In the case of `CCc1nc(-c2cccc(C)c2)c(-c2ccnc(NC(=O)c3ccccc3)c2)s1`, the Potency entry was “inactive”.

As to `CC1CC2OCC3(O)CCC(O)C(C14CC(c1ccoc1)OC4=O)C23CO` (stereo not given), the Potency result is “inactive”.

Turning to `O=c1[nH]ccc2nc(-c3ccc(CN4CCC(c5nc(-c6ccccn6)n[nH]5)CC4)cc3)c(-c3ccccc3)cc12`, the Potency result is “inactive”.

In the case of `COc1cc2ncnc(Nc3ccc(F)c(Cl)c3)c2cc1O`, the Potency result was “inactive”.

Turning to `CC(C)=CCC(O)/C(C)=C/CO[C@@H]1O[C@H](CO)[C@@H](O)[C@H](O)[C@H]1O` (stereo not given in full), the Potency result is “inactive”.

Take `Cc1[nH]c(/C=C2\C(=O)Nc3ccc(S(=O)(=O)N(C)c4cccc(Cl)c4)cc32)c(C)c1C(=O)N1CCN(C)CC1`: the Potency result is “inactive”.

As to `CC1CCC2(CO)C(C(=O)O)=CCCC2C1(C)CCc1ccoc1` (stereo not given), the Potency entry was “inactive”.

As for `COC1CCCC/C(C)=C/C2C=C(C)C(C)C3C(CC(C)C)NC(=O)C23C(=O)C1` (stereo not given), the Potency result is “inactive”.

`O=C(O)C1=NC(C(=O)O)CC(C=CN2c3cc(O)c(OC4OC(CO)C(O)C(O)C4O)cc3CC2C(=O)O)=C1` (stereo not given): the Potency entry was “inactive”.

As for `COC(=O)C1=CO[C@@H](O[C@@H]2O[C@H](CO)[C@@H](O)[C@H](O)[C@H]2O)[C@H]2[C@@H]1[C@H](O)C[C@]2(C)O`, the Potency entry was “inactive”.

Regarding `COc1cc(CC(COC2OC(CO)C(O)C(O)C2O)c2cc(/C=C/CO)cc(OC)c2O)ccc1O` (stereo not given), the Potency result was “inactive”.
